Here are results for 24 molecules from PubChem BioAssay (NCATS).

Records with an inconclusive call do not appear. A number with no mark means an inactive call. Activity calls are given as the source filed them. The call rests on the fitted dose curve; in most records, active means well fitted curve in the direction sought with a large enough effect; inconclusive means small, poorly fitted or top-dose-only effect, or another doubt; inactive means no such curve, though single readings can be large; an effect the other way counts as inactive or inconclusive.

Assay [1] has as its target Rap guanine nucleotide exchange factor 3 (Homo sapiens) (UniProt O95398). Put plainly: Confirmatory qHTS for antagonist of cAMP-regulated guanine nucleotide exchange factor 3 (EPAC1) (AID 1645880). Further: nearly all actives have a fitted effect of over 55% in size. Further: potency means the concentration at half of the fitted maximal effect. The method, boiled down: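 Released BODIPY-GDP fluoresces less than Rap1-bound BODIPY-GDP; the signal is followed at 480/540 nm at 5-min intervals over 30 min, after 5 min at room temperature. Reactions contain 100 nM EPAC1, 250 nM RAP1B-BODIPY-GDP and 50 uM GDP; results are normalized to ATA and DMSO.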

The target is the same in assay [2]. Put plainly: Confirmatory qHTS for agonist of cAMP-regulated guanine nucleotide exchange factor 3 (EPAC1) (AID 1645881). Further: nearly all actives have a fitted effect of over 75% in size. Further: potency means the concentration at half of the fitted maximal effect.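 On activation: EPAC1 catalysed release of BODIPY-GDP from Rap1B seen as fluorescence loss; 100% = effect of cAMP agonist control.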
The target of assay [3] is Rap guanine nucleotide exchange factor 4 (Homo sapiens) (UniProt Q8WZA2). Briefly: Confirmatory qHTS for agonist of cAMP-regulated guanine nucleotide exchange factor 4 (EPAC2) (AID 1645884).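 Further: nucleotide exchange releases bodipy-GDP from Rap1 and this lowers its fluorescence; nearly all actives have a fitted effect of over 65% in size.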 Further: potency means the concentration at half of the fitted maximal effect. On activation: on the % scale 0 is the no-effect control and ±100 the full control effect.
The target is the same in assay [4]. Briefly: Confirmatory qHTS for antagonist of cAMP-regulated guanine nucleotide exchange factor 4 (EPAC2) (AID 1645885). Further: nearly all actives have a fitted effect of over 25% in size. Further: potency means the concentration at half of the fitted maximal effect. On activity change, negative = inhibition: on the % scale 0 is the no-effect control and ±100 the full control effect.
Assay [5] deals with Rap guanine nucleotide exchange factor 3 (Homo sapiens) (UniProt O95398). Briefly: Counterscreen qHTS for antagonist of cAMP-regulated guanine nucleotide exchange factor 3 (EPAC1) (AID 1645888). Further: % of control where 0% means no effect. The method, boiled down: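 Rap1B-BODIPY-GDP 250 nM + GDP 50 uM; cpds 7-pt, final 9.74 nM–152 uM (activator mode) or from 7.32 nM upwards (inhibitor mode); RT; FI 480/540 nm at 5 and 30 min, then ± cAMP, reread.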
Rap guanine nucleotide exchange factor 3 (Homo sapiens), sequence (O95398 whole entry, looked up): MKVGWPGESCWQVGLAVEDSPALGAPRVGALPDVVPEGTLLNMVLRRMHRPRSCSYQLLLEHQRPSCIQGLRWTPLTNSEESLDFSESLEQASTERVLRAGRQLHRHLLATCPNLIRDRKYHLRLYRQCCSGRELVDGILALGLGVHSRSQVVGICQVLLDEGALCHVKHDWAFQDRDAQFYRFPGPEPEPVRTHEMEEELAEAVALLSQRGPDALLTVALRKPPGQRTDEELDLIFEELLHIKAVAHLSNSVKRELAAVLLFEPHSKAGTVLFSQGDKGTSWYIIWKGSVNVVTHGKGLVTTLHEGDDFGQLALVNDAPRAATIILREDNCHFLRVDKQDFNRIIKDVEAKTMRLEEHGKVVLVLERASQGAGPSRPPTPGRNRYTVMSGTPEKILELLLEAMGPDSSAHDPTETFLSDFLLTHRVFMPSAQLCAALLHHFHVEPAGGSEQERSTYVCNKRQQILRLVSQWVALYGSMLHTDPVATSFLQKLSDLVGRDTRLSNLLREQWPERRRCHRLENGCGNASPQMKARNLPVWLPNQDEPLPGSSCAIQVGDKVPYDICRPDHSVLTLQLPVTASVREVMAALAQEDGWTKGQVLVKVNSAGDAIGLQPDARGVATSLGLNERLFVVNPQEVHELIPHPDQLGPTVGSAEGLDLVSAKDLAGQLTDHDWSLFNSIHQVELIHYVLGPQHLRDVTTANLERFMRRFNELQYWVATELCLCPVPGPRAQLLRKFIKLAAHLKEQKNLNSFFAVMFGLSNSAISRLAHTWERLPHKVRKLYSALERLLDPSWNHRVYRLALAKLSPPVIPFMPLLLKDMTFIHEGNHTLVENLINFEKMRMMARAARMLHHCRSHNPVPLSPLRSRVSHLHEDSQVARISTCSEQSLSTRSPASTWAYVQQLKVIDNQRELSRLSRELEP

Rap guanine nucleotide exchange factor 4 (Homo sapiens), sequence (Q8WZA2 whole entry, looked up): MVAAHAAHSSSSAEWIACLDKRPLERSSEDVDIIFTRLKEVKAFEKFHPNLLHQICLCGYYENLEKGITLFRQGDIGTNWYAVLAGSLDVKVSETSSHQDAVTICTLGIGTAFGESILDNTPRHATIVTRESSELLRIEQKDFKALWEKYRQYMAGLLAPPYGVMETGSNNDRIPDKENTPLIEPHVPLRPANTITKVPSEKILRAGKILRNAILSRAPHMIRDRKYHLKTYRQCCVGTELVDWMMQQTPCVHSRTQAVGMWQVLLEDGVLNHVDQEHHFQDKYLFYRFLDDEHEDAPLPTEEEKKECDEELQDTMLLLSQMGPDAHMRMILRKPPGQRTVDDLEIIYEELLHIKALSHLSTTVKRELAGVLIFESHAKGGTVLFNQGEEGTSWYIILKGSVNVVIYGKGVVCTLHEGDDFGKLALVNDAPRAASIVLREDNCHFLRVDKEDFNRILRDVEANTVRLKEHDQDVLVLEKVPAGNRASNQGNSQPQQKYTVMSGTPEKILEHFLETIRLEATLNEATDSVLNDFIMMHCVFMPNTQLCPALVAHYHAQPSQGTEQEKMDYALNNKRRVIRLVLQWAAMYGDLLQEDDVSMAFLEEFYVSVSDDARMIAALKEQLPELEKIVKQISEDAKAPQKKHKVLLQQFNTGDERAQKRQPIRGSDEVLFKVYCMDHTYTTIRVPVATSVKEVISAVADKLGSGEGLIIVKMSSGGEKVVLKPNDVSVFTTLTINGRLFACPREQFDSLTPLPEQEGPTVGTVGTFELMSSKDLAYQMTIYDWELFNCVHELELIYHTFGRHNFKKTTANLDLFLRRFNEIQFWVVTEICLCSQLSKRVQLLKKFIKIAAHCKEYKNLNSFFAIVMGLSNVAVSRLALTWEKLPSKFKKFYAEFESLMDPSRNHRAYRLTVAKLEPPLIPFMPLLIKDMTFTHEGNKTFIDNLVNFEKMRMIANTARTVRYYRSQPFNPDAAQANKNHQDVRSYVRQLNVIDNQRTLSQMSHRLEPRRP

As to `CCN(CC(=O)Nc1ccc(NC(C)=O)cc1)CC(=O)Nc1ccc(F)c(Cl)c1`, the Potency entry in assay [1], in assay [2] and in assay [4] was “inactive” throughout. In addition, in assay [3], the activation is 5.14% [at 17.1 µM, percent relative to cAMP agonist control]. The activity change, negative = inhibition in assay [5] was 3.51% [at 30.8 µM].
As for `CCOC(=O)Cn1c(-c2cccs2)cc2cc(Cl)ccc21`, the Potency entry in assay [1], in assay [2], in assay [3] and in assay [5] was “inactive” in each case. The outcome in assay [4] is “inactive [at 12.7 µM]”.
With `Cc1ccc(C2=NOC(=O)/C2=C\c2ccc(C)o2)cc1`, the Potency in assay [1] was 75.7 µM (active). The Potency result in assay [2], in assay [3], in assay [4] and in assay [5] was “inactive” each time.
As for `CN1CCN(CCC(=O)Nc2ccc(Cl)cc2)CC1`, the Potency entry in assay [1], in assay [2], in assay [3], in assay [4] and in assay [5] was “inactive” each time.
`Cc1ccc(S(=O)(=O)N2CCN(CC(=O)Nc3ccccc3C(=O)NC3CC3)CC2)cc1`: the Potency result in assay [1], in assay [2] and in assay [4] was “inactive” throughout. The activation in assay [3] is 6.96% [at 17.1 µM, percent relative to cAMP agonist control]. Moreover, the activity change, negative = inhibition in assay [5] is -3.04% [at 30.8 µM].
With `C/C(=N\NC(=O)c1cc2ccccc2cc1O)c1cc2ccccc2o1`, the Potency in assay [1] is 37.9 µM (active). The Potency result in assay [2], in assay [3], in assay [4] and in assay [5] was “inactive” in each case.
Consider `CCOC(=O)N1CCN(C(=O)CSc2nnc(Cc3ccccc3)o2)CC1`, for which the Potency entry in assay [1], in assay [2], in assay [3], in assay [4] and in assay [5] was “inactive” throughout.
As for `C#CC(c1ccccc1)(c1ccccc1)n1ccnc1`, the Potency result in assay [1], in assay [2], in assay [3], in assay [4] and in assay [5] was “inactive” in each case.
Consider `Cc1cc(Nc2ccccc2)n(-c2nc3ccccc3[nH]2)n1`, for which the Potency result in assay [1], in assay [2] and in assay [4] was “inactive” in each case. The activation in assay [3] is 5.09% [at 17.1 µM, percent relative to cAMP agonist control]. Further, the activity change, negative = inhibition in assay [5] was -0.198% [at 30.8 µM].
As for `COc1ccc(/C=N/Nc2ccc(C(=O)O)cc2)cc1Br`, the Potency result in assay [1], in assay [2], in assay [3], in assay [4] and in assay [5] was “inactive” each time.
On to `O=C(c1ccc([N+](=O)[O-])o1)N1CCN(c2nc3c(Cl)cccc3s2)CC1`, for which the Potency entry in assay [1], in assay [2], in assay [3], in assay [4] and in assay [5] was “inactive” throughout.
Consider `N#C/C(=C/c1ccc(N2CCOCC2)o1)c1nc2ccccc2[nH]1`, for which the Potency result in assay [1] and in assay [5] was “inactive” each time. For the same molecule, the figures for the Potency in assay [2], in assay [3] and in assay [4] were 112 µM (active), 89.1 µM (active) and 42.6 µM (active), respectively.
For the molecule `O=C(NCCN1CCCC1)C(c1ccccc1)c1ccccc1`, the Potency entry in assay [1], in assay [2], in assay [3], in assay [4] and in assay [5] was “inactive” in each case.
Take `Cc1ccc2c(c1)C(c1ccccc1)CC(=O)O2` (stereo not given): the Potency result in assay [1], in assay [2], in assay [3] and in assay [5] was “inactive” each time. The Potency in assay [4] is 37.9 µM (active).
Take `CSC1=NC2(CCN(C(=O)NC3CCCCC3)CC2)N=C1c1ccc(C)cc1`: the Potency entry in assay [1], in assay [2], in assay [3], in assay [4] and in assay [5] was “inactive” throughout.
As for `O=c1nc2s/c(=C\c3ccc(-c4ccccc4[N+](=O)[O-])o3)c(=O)n2nc1-c1ccccc1`, the Potency in assay [1] was 12 µM (active). Besides, the Potency result in assay [2], in assay [3], in assay [4] and in assay [5] was “inactive” throughout.
As to `Cc1cc(C)cc(-c2nnc(SCc3ccc(C(=O)O)cc3)o2)c1`, the Potency entry in assay [1], in assay [2] and in assay [4] was “inactive” in each case. The activation in assay [3] was 0% [at 17.1 µM, percent relative to cAMP agonist control]. Further, the activity change, negative = inhibition in assay [5] is -19.9% [at 30.8 µM].
As to `Cc1ccc2nc3sc(C(=O)NCc4ccco4)c(N)c3cc2c1`, the Potency entry in assay [1], in assay [2] and in assay [4] was “inactive” throughout. Moreover, the activation in assay [3] is 2.22% [at 17.1 µM, percent relative to cAMP agonist control]. The activity change, negative = inhibition in assay [5] is 3.21% [at 30.8 µM].
Take `O=C(Cn1cc(SCc2ccc(Cl)cc2)c2ccccc21)N1CCCC1`: the Potency entry in assay [1], in assay [2], in assay [3], in assay [4] and in assay [5] was “inactive” throughout.
As to `O=C(Cc1c(Cl)cccc1Cl)Nc1ccncc1`, the Potency result in assay [1], in assay [2] and in assay [4] was “inactive” each time. In addition, the activation in assay [3] is 13.7% [at 17.1 µM, percent relative to cAMP agonist control]. Further, the activity change, negative = inhibition in assay [5] is 2.85% [at 30.8 µM].
Consider `CC1CN(C(=O)CCC(=O)NCc2ccccc2)c2ccccc2S1` (stereo not given), for which the Potency result in assay [1], in assay [2], in assay [3], in assay [4] and in assay [5] was “inactive” in each case.
Turning to `Cc1nc(SCC(=O)N2CCCCCC2)[nH]c(=O)c1C`, the Potency entry in assay [1], in assay [2], in assay [3], in assay [4] and in assay [5] was “inactive” each time.
For the molecule `Cc1ccc(/C=C2\SC(=S)N(NS(=O)(=O)c3ccc(C)cc3)C2=O)cc1`, the Potency in assay [1] is 39.8 µM (active). The Potency entry in assay [2] and in assay [4] was “inactive” throughout. In assay [3], the activation is 11.9% [at 17.1 µM, percent relative to cAMP agonist control]. The activity change, negative = inhibition in assay [5] was -10.4% [at 30.8 µM].
Consider `O=C(CCNC(=O)c1ccccc1Cl)NCC(c1ccc(F)cc1)N1CCOCC1` (stereo not given), for which the Potency entry in assay [1], in assay [2], in assay [3], in assay [4] and in assay [5] was “inactive” in each case.
